# Bioassay records as filed in PubChem BioAssay.
# Compounds with a hit are over-represented: about 32% of the library has one in this group of screens.
# CYP2C19 inh = blockers of cytochrome P450 2C19 activity – biochemical, luminescence, ADME assay, primary screen. inhibition, % at 5 µM. P33261. hit rate 21% among 96,000. CYP2C19 Supersomes, luciferin-H EGE luminescence, 30 min;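 active = CYP2C19 inhibition above a set limit at 5 µM in the primary screen, cut at about 50% in these data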;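 note: plate controls were negative control wells for no effect and 2.5 mM tranylcypromine positive control for full effect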
# Target sequence (P33261 whole entry, looked up): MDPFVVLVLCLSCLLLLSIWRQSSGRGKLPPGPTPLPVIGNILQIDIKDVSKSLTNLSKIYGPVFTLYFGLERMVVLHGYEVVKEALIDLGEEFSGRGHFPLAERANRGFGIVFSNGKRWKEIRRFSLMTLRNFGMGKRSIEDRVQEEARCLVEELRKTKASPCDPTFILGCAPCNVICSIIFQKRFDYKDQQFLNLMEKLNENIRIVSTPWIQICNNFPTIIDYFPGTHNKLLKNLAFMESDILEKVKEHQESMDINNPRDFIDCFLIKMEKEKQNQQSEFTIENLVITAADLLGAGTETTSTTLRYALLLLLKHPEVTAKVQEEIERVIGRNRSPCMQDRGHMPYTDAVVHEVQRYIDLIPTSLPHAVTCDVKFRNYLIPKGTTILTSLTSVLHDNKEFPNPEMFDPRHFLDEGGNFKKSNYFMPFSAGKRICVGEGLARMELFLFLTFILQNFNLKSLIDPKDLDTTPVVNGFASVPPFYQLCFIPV
# PostGolgi yeast = phenotypic screen on post-Golgi transport, primary screen; post-Golgi transport phenotypic cell assay; inhibition, % at 10 µM; hit rate 0.9% among 98,000; AID 739, 2007;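 note: yeast cells grown in 1536-well plates; yeast grown about 18 h at 30C before absorbance read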
# PostGolgi ctrl = growth inhibition of yeast control strain, primary screen, counter-screen for post-Golgi transport modulator project. efflux-deficient yeast background strain, growth absorbance A615, 16 h. inhibition, % at 10 µM. hit rate 5% among 98,000
# CYP2C9 inh = blockers of cytochrome P450 2C9 activity – biochemical, luminescence, ADME assay, primary screen; AID 777, 2007; CYP2C9 Supersomes, luciferin-H conversion; inhibition, % at 5 µM; hit rate 20% among 96,000; P11712;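 active = blocking of liver enzyme CYP2C9 beyond about 50% at 5 µM, limit read from the data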
# CYP2C19 act = human CYP2C19 activators, primary screen, biochemical, luminescence; Cytochrome P450 2C19 (Homo sapiens), P33261; recombinant CYP2C19, luciferin-H EGE luminescence; hits give high values; 0 = fully inhibited enzyme, 1 = untreated enzyme; activation factor at 5 µM; 96,000 tested, under 10 active;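 active = activation factor of at least 2 at 5 µM in the primary screen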;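 note: 0 = wells with 2.5 mM tranylcypromine and 1 = vehicle-only wells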
# CYP2C9 activ = human CYP2C9 activators, primary screen, biochemical, luminescence; Cytochrome P450 2C9 (Homo sapiens), P11712; activation factor at 5 µM; recombinant CYP2C9, luciferin-H conversion; hits give high values; factor 1 = untreated enzyme, 0 = blocked; AID 1024, 2008; hit rate 1.4% among 96,000;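 active = activation factor of 2 or more for CYP2C9 at a 5 µM dose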;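 note: 0 = sulfaphenazole-blocked wells and 1 = vehicle-only wells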
# Starred values were filed as active, the others as inactive; . = not tested or not shown. Cut-off read from the data, not from the text of the source, unless noted: active = inhibition above about 30%; inactive = the rest.
SMILES,CYP2C19 inh,PostGolgi yeast,PostGolgi ctrl,CYP2C9 inh,CYP2C19 act,CYP2C9 activ
O=C(COC(=O)c1ccccc1S(=O)(=O)N1CCCCC1)NCC(F)(F)F,31.8,-1.4,14.3,70.0*,0.7,0.3
CCOC(=O)C1=C(N)Oc2cc(C)n(CCc3ccc(OC)c(OC)c3)c(=O)c2C1c1cccnc1 (stereo not given),35.9,2.9,-5.0,25.5,0.6,0.7
COC(=O)c1ccsc1NC(=O)C1=COCCO1,-5.5,-3.8,-5.1,4.8,1.1,1
COCCn1c(SCc2cnc(-c3ccccc3)s2)nnc1-c1ccncc1,81.8*,7.2,11.4,32.4,0.2,0.7
Cc1cc(=O)oc2cc(OCC(=O)NCCc3nc4ccccc4[nH]3)ccc12,24.1,-3.1,7.7,46.4,0.8,0.5
COc1ccc(OC)c(S(=O)(=O)Nc2ccc(C)c(C)c2)c1,99.0*,1.3,1.2,83.8*,0,0.2
COc1cccc(C2CC(c3ccc(Cl)cc3Cl)Nc3nc(N)nn32)c1 (stereo not given),66.6*,7.4,26.4,54.5*,0.3,0.5
C=CCC1(O)C(=O)Nc2ccccc21 (stereo not given),8.4,-3.0,2.8,-4.3,0.9,1
CCOc1ccccc1NC(=O)CSc1nnc(-c2cnccn2)n1CC,87.7*,9.3,-10.4,45.3,0.1,0.5
Cc1ccc(NC(=O)C2CCN(S(=O)(=O)c3cnc[nH]3)CC2)nc1,6.7,4.9,0.6,32.2,0.9,0.7
O=C(c1ccc2c(c1)OCO2)N1CCN(c2ccccc2)CC1,87.9*,-15.5,4.2,45.4,0.1,0.5
O=C(O)c1oc2ccc(Br)cc2c1-n1cccc1,-10.4,.,.,-4.3,1.1,1
O=C1CC(c2ccc(F)cc2)CC(O)=C1C1NCCc2ccccc21 (stereo not given),-7.3,-5.1,25.2,2.0,1.1,1
COc1ccc(OC)c(-n2nnnc2SCC(=O)O)c1,7.3,4.9,6.7,22.0,0.9,0.8
CCOC(=O)c1ccc(NC(=O)C2CCCN(S(=O)(=O)c3cnc[nH]3)C2)cc1 (stereo not given),92.2*,3.5,7.3,95.7*,0.1,0
COc1ccc(N2C(=O)CC(N3CCN(c4ccc(S(=O)(=O)N5CCCC5)cc4)CC3)C2=O)cc1 (stereo not given),4.1,-6.5,-10.1,2.4,1,1
COc1cccc(NC(=O)CSc2nnc(Cc3cccs3)n2-c2ccc(C)cc2)c1,45.4,-1.6,11.6,65.4*,0.5,0.3
CCN1C(=O)C(C(=O)Nc2ccc(OC)cc2)C2CC1(C)Oc1ccccc12 (stereo not given),16.1,-3.8,15.9,53.5*,0.8,0.5
COc1ccc(Cn2c(/C=C/c3ccccc3)nc3ccccc32)cc1,37.9,16.5,42.5*,91.4*,0.6,0.1
COc1cc(S(=O)(=O)N(Cc2cccnc2)Cc2ccco2)ccc1-n1cnnn1,48.3,-0.3,2.4,5.0,0.5,0.9
Cc1cc(C)c2cc(C)c3nnc(SCC(=O)NCc4ccc5c(c4)OCO5)n3c2c1,13.2,2.5,17.4,33.4,0.9,0.7
O=C(NCC1CCCO1)c1onc(CSc2ccccc2)c1C(=O)O (stereo not given),13.7,0.5,-3.2,0.8,0.9,1
CC(=O)N(C)c1ccc(NC(=O)/C=C/c2ccccc2Cl)cc1,40.0,-8.8,1.0,30.0,0.6,0.7
COc1ccc(S(=O)(=O)N2CCCCCC2)cc1C(=O)OCC(=O)NC(N)=O,10.1,-3.6,-2.2,21.2,0.9,0.8
Cc1ccc(N2CCN(S(=O)(=O)N3CCCCCC3)CC2)cc1Cl,48.7,31.1*,-0.4,37.3,0.5,0.6
CC1CC(NC(=O)CCn2c(=O)oc3ccccc32)CC(C)(C)C1 (stereo not given),19.5,1.4,9.1,11.7,0.8,0.9
O=C(Nc1ccc(Cl)cc1)c1ccc(-n2cncn2)c([N+](=O)[O-])c1,100.3*,-13.8,7.9,98.4*,0,0
O=C(NCc1cccnc1)/C(=C/c1ccc(-c2cccc(C(F)(F)F)c2)o1)NC(=O)c1ccccc1,30.6,-3.2,0.7,23.5,0.7,0.8
